The campaign covered roughly 2,100 compounds. About 1,100 (52%) were called active. Another 29% or so got no clear call; they are omitted. The call rests on the fitted dose curve; in most records, active means well fitted inhibition curve with a large enough effect; inconclusive means small, poorly fitted or top-dose-only effect; inactive means no such curve, though single readings can be large or run the other way. The set was probably picked from earlier hits. This is one part of the list.
Molecular target: DNA dC->dU-editing enzyme APOBEC-3F (Homo sapiens) (UniProt Q8IUX4)
Experiment: qHTS for inhibitors of Vif-A3F interactions: Cherry picks counterscreen; further: nearly all actives have a fitted effect of over 65% in size
Conditions: HeLa A3F-eYFP/Vif cells, eYFP fluorescence, 24 h; series mostly up to 46.1 µM
How it was run: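 HeLa cells stably expressing A3F-eYFP and Vif, cultured overnight, then treated 24 h at 37 degrees C with compounds at several concentrations; yellow fluorescence (488 nm Ex/500-530 nm Em) imaged on Acumen; MG132 positive control.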
Potency means the concentration at half of the fitted maximal effect.

DNA dC->dU-editing enzyme APOBEC-3F (Homo sapiens), sequence (Q8IUX4 whole entry, looked up): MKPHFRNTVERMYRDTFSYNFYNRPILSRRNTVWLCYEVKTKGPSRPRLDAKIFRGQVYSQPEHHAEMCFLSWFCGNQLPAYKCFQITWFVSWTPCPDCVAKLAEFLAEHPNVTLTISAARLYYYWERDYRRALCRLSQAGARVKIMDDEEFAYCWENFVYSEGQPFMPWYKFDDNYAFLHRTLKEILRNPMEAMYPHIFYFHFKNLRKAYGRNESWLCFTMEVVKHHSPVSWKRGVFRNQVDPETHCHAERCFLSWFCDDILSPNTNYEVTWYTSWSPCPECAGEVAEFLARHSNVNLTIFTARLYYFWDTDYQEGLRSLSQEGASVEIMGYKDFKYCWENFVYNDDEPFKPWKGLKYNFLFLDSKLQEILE

Compound	Potency
Cc1nc(SCC(=O)c2ccccc2)c(C#N)c(-c2ccco2)c1C(=O)NCc1ccco1	inactive
CCC(C)Sc1ccc(-c2nc3cc(C)ccn3c2NC2CCCCC2)cc1 (configuration not stated)	inactive
CC(C)C1C(=O)N(Cc2cn(CCC3OCCCO3)nn2)CCS(=O)(=O)N1Cc1ccc(-c2cccc(CO)c2)cc1 (configuration not stated)	inactive
COC(=O)Nc1ccc(S(=O)(=O)N2CCCc3ccccc32)cc1	5.59 µM (active)
CCSc1nnc(-c2sc3nnc(-c4ccccc4)c(-c4ccccc4)c3c2N)o1	4.11 µM (active)
C/C(=N\Nc1nc(C)cc(-c2ccccc2)n1)c1ccc(F)cc1	inactive
CCN(CC)c1ccc(/C=C2\C(=N)N3N=C(CC(=O)N4CCOCC4)SC3=NC2=O)cc1	0.0353 µM (active)
N#C/C(=C\c1ccc(N2CCOCC2)o1)C(=O)NC1CCCCC1	14 µM (active)
COc1ccccc1NS(=O)(=O)c1cc([N+](=O)[O-])ccc1N/N=C/c1c[nH]c2ccccc12	13 µM (active)
Cc1ccc(S(=O)(=O)CCSc2nc(C)cc(C(F)(F)F)c2C#N)cc1	12.5 µM (active)
COc1cc(/C=C2/SC(=S)N(Cc3ccccc3)C2=O)cc(Cl)c1O	3.96 µM (active)
c1ccc(N=Nc2ccc3cccccc2-3)cc1	15.8 µM (active)
CCOC(=O)c1sc2cc([N+](=O)[O-])cc(SCC(C)C)c2c1N	2.31 µM (active)
CCOC(=O)c1c(-c2ccc(C)cc2)csc1NC(=O)/C(C#N)=C/c1ccc(O)c(OC)c1	inactive
CNCC(O)Cn1c2c(c3ccccc31)CCCC2 (configuration not stated)	inactive
O=C(O)c1cc(-c2ccc(/C=C3/SC(=S)N(Cc4ccccc4)C3=O)o2)ccc1Cl	14.6 µM (active)
CC1=C(C(=O)Nc2cccc(F)c2)C(c2ccsc2)C2=C(CC(C)(C)CC2=O)N1 (configuration not stated)	2.8 µM (active)
N#Cc1ccc(-c2cccnc2)nc1SCC(=O)c1ccccc1	2.91 µM (active)
O=C(Nc1ccc(N2CCOCC2)cc1)c1cccc2ccccc12	15.8 µM (active)
COc1cc(/C=C(\C#N)c2nc3ccccc3[nH]2)ccc1OCc1ccccc1F	16.4 µM (active)
COc1cc(/C=C2\SC(=Nc3cccnc3)NC2=O)cc(OC)c1OC	inactive

Compound	Potency
O=c1[nH]c2cc(Br)cnc2nc1/C=C(\O)c1ccc(F)cc1	18.4 µM (active)
O=C1c2cccc3c(N4CCCCC4)ccc(c23)C(=O)N1c1ccccc1O	inactive
CCOc1ncccc1C(=O)NCc1ccc(OC)cc1	8.86 µM (active)
CC(C)(C)NC(=S)N/N=C\c1ccc(-c2ccc([N+](=O)[O-])cc2)o1	18.4 µM (active)
CCCCN1C(=O)C2Cc3c([nH]c4ccccc34)CN2C1=S (configuration not stated)	15.8 µM (active)
CCC1=Nc2cc(C(=O)NCc3cccnc3)ccc2Sc2ccc(C)cc21	5.59 µM (active)
CC(=O)c1c(C)oc2c1cc(NS(=O)(=O)c1ccc(Br)cc1)c1ccccc12	2.91 µM (active)
O=C(O)c1cccc(-c2ccc(/C=N/Nc3ccc([N+](=O)[O-])cc3)o2)c1	18.4 µM (active)
COc1cccc(CNCCSc2nnnn2C)c1OCc1ccc(F)cc1	inactive
O=C(OCCC12CC3CC(CC(C3)C1)C2)c1ccc(NCc2cc(O)ccc2O)cc1	15.8 µM (active)
Nc1c(C(=O)C2CC2)sc2nc(-c3cccs3)cc(C(F)(F)F)c12	1.16 µM (active)
CCCn1c(C2CCCN2c2nc(-c3cccc(Br)c3)cs2)nc2ccccc21 (configuration not stated)	inactive
N#Cc1cc2ccccc2nc1SCC(=O)Nc1ccccc1N1CCOCC1	inactive
CC(=O)Nc1cccc(-c2ccnc3c2CC(C(=O)NCc2cccs2)O3)c1 (configuration not stated)	5.59 µM (active)
COC(=O)c1c(-c2cccnc2)csc1NC(=O)c1ccc2c(c1)OCO2	inactive
Cc1ccc(NC(=O)CSc2nc3ccc(Nc4nc(N5CCOCC5)nc(N5CCOCC5)n4)cc3s2)cc1	20.6 µM (active)
CC1(C)Cc2nc3sc4c(=O)n(CC(=O)NCc5ccccc5)cnc4c3cc2CO1	2.23 µM (active)
Cc1ccc(NC(=O)/C=C/c2ccc([N+](=O)[O-])s2)cc1	10.3 µM (active)
CCCN(CCC)c1ccc(/C=C/c2ccnc3ccccc23)cc1	20.6 µM (active)
CC(=O)c1cc(NC(=O)c2ccc(Cl)cc2)c(=O)oc1/C=C/N(C)C	6.27 µM (active)
O=C1c2cccc3c(N4CCCCC4)ccc(c23)C(=O)N1CCO	17.7 µM (active)

Compound	Potency
Cc1cc2nc3c(=O)n(C4CCCCC4)c(=O)[nH]c3nc2cc1N	9.2 µM (active)
N#CCSc1ccccc1NC(=O)COc1ccc(-c2nnco2)cc1	17.7 µM (active)
COc1cc2c(cc1OC)C(C)N(C(=O)c1cc(C)on1)CC2 (configuration not stated)	0.994 µM (active)
Cc1ccc(CNC(=O)C2CC(c3cc(C(F)(F)F)cc(C(F)(F)F)c3)=NO2)o1 (configuration not stated)	7.04 µM (active)
O=[N+]([O-])c1cc(Cl)c2cccnc2c1O	inactive
C=C(NC(=O)C(=C)NC(=O)c1csc(C2=NC3c4csc(n4)C4NC(=O)c5csc(n5)C(C(C)(O)C(C)O)NC(=O)C5CSC(=N5)/C(=C/C)NC(=O)C(C(C)O)NC(=O)c5csc(n5)C3(CC2)NC(=O)C(C)NC(=O)C(=C)NC(=O)C(=C)NC(=O)C(C(C)C)NC2C=Cc3c(C(C)O)cc(nc3C2O)C(=O)OC4C)n1)C(N)=O (configuration not stated)	5.59 µM (active)
CC(=O)c1sc(N/N=C\c2c(O)ccc3ccccc23)nc1C	14 µM (active)
CCOC(=O)c1cnc(-n2nc(C)cc2C)nc1NNc1cc(C)nc(-c2ccccc2)n1	inactive
CCOC(=O)c1c(CC(C)C)csc1/N=C/C1C(=O)CCCC1=O	inactive
Cc1ccc(NC(=O)C2CCN(S(=O)(=O)c3ccc(Cl)c(C(F)(F)F)c3)CC2)nc1	inactive
Clc1ccsc1-c1csc(-c2cccnc2)n1	15.8 µM (active)
COc1cccc(-c2cnc3c(NC=O)cc(-c4cc(OC)c(OC)c(OC)c4)cn23)c1	15.8 µM (active)
C/C(=N\NC(=O)c1c(Cl)c(C)nn1C)c1ccc(NC(=O)C2CCC2)cc1	1.4 µM (active)
CC(C)OC(=O)c1c2c(n3ccccc13)C(=O)c1ccccc1C2=O	8.2 µM (active)
C/C(=N\Nc1nccnc1Cl)c1ccc(Cl)c(Cl)c1	inactive
Cc1nnc(NC(=O)c2sc3nc(-c4cccs4)cc(C(F)(F)F)c3c2N)s1	6.51 µM (active)
Cc1c(N2C(=O)/C(=C/c3ccc(N(C)C)cc3)N(C)C2=S)c(=O)n(-c2ccccc2)n1C	20.6 µM (active)
CCn1c(SCC(=O)c2c[nH]c3ccccc23)nnc1-c1cccs1	18.4 µM (active)
CCC(=O)Nc1ccccc1-c1nc2ccccc2n(C(C)C(=O)Nc2ccc(OC)cc2)c1=O (configuration not stated)	16.4 µM (active)
N#CCc1ccc(NC(=O)/C=C/c2ccc([N+](=O)[O-])o2)cc1	11.6 µM (active)
